Compound activity (PubChem)
MOR-DOR inv ag: inverse agonists of human mu-delta opioid receptor heterodimerization. P35372+P41143. hit rate 0.21% among 340,000. inhibition, % at 9.3 µM. cell-based MOR-DOR heterodimer luminescence, inverse agonism. AID 504357; in the data active = inhibition above about 22%, passing the limit was not always enough
Target sequence (P35372 whole entry, looked up): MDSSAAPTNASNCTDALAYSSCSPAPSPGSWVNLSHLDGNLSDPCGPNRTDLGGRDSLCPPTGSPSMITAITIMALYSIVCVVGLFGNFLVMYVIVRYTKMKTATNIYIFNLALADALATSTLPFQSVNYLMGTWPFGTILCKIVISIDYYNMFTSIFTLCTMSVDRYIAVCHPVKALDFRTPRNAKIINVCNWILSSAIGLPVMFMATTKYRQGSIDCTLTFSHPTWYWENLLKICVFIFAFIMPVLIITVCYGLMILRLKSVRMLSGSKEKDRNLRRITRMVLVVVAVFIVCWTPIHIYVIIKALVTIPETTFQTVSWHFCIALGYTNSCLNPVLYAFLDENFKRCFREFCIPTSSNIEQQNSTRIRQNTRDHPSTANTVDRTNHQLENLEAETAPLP
Target sequence (P41143 whole entry, looked up): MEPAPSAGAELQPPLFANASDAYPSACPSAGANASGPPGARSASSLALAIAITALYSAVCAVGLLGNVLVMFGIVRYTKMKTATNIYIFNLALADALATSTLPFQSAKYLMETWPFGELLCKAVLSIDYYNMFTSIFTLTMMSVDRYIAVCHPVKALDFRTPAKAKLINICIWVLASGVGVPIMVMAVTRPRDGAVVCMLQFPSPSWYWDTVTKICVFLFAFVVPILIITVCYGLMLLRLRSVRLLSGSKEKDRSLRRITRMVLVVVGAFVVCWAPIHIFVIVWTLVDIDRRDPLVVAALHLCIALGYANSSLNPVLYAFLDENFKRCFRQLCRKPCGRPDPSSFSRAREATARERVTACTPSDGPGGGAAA
MOR-DOR ag: agonists of human mu-delta opioid receptor heterodimerization; hit rate 0.3% among 340,000; cells, OPRM1-OPRD1 heterodimerization, luminescence; activation, % at 9.3 µM; P35372+P41143; in the data active = activation above about 18%
p-CIP stab down: p/CIP protein destabilization. hit rate 0.01% among 290,000. Q05BA5. decrease of EGFP signal, % at 10 µM. F442A p/CIP-EGFP cells, EGFP fluorescence, 16 h;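 active = EGFP signal decrease of at least 30% at 10 µM or well 3 SD below plate mean, unless failing retest; inactive = the rest, including hits failing retest or dose response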
HTR5A ag ctr: counter-screen for OPRM1-OPRD1 agonists: human HTR5A agonism | activation, % at 9.3 µM | HTR5A agonist assay, luminescence, cell-based | hit rate 0.61% among 340,000 | P47898; in the data active = activation mostly above about 9.5%, no sharp cut-off; inactive = mostly below about 7.6%
HTR5A inv ctr: HTR5A inverse agonism, opioid heterodimer counter-screen; HTR5A cell line, luminescence; inhibition, % at 9.3 µM; P47898; hit rate 0.083% among 340,000; AID 504634; in the data active = inhibition mostly above about 23%, no sharp cut-off; inactive = mostly below about 18%
MIN6 prolif: MIN6 beta-cell proliferation induction. proliferation, % at 10 µM. hit rate 0.29% among 330,000. AID 2380. MIN6 cells proliferation, ATPlite luminescence, 48 h; cells starved in 0.2% serum; 100% = growth in 10% serum;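 active = compounds whose signal lies at least 3.5 SD above the mean of all wells on their plate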
MOR-DOR inv conf: confirmation of human OPRM1-OPRD1 heterodimerization inverse agonists | shares compounds with MOR-DOR inv ag | cells expressing OPRM1/OPRD1 heterodimer, luminescence | inhibition, % at 9.3 µM | hit rate 20% among 580 | AID 504900; in the data active = inhibition above about 32%
HTR5A inv count: HTR5A inverse agonism, opioid heterodimer counter-screen | inhibition, % at 9.3 µM | 580 tested, under 10 active | shares compounds with MOR-DOR inv ag | HTR5A-expressing cells, luminescence; call rule not given here
Large screens that a line does not name were inactive (follow-up assays come after a bar, where shown). Compounds with a hit are over-represented: about 1.4% of the library has one in this group of screens.

CCN1CCCC1CNCc1cc(OC)c(OC)c(OC)c1 (stereo unspecified)	none
COc1ccc(-c2nc(=S)c3c(n2Cc2cccnc2)CC(C)(C)OC3)cc1	MOR-DOR inv ag 33.1 | MOR-DOR inv conf 42.2 | HTR5A inv count inactive
O=C(NNC(=S)NC(=O)C12CC3CC(CC(C3)C1)C2)c1ccncc1	MOR-DOR inv ag 42 | MOR-DOR inv conf inactive | HTR5A inv count inactive
Cc1cccc2c1N(CCCOc1ccccc1)C(=O)C2=O	none
COc1cccc([C@@H]2Oc3ccc(OC)cc3C(=O)[C@H]2O)c1	MOR-DOR inv ag 35 | MOR-DOR inv conf inactive | HTR5A inv count inactive
Cc1ccc(S(=O)(=O)N2CCCCC2)cc1NC(=O)Cn1cnc2c1c(=O)n(C)c(=O)n2C	none (no result: MOR-DOR inv ag, MOR-DOR ag, p-CIP stab down, HTR5A ag ctr, HTR5A inv ctr)
CN(C)CCC(=O)N1C/C(=C/c2ccccc2)C(=O)/C(=C\c2ccccc2)C1	MOR-DOR inv ag 43 (no result: p-CIP stab down, MIN6 prolif) | MOR-DOR inv conf inactive | HTR5A inv count inactive
Cc1cc(C)n2c(=O)[nH]nc2c1	none (no result: p-CIP stab down, MIN6 prolif)
CC(=O)N1c2cc3ccccc3cc2N(C(C)=O)c2cc3ccccc3cc21	none (no result: p-CIP stab down, MIN6 prolif)
Cc1c(N=C2C(=O)Nc3ccccc32)c(=O)n(-c2ccccc2)n1C	MOR-DOR inv ag 52 | MOR-DOR inv conf 42 | HTR5A inv count inactive
CC(C)C(=O)Nc1nnc(NC(=S)Nc2ccccc2)s1	MOR-DOR inv ag 36 | MOR-DOR inv conf 34 | HTR5A inv count inactive
CN(C)c1nc(=NCc2ccco2)ss1	MOR-DOR inv ag 65.9 (no result: MIN6 prolif) | MOR-DOR inv conf inactive | HTR5A inv count inactive
CS(=O)(=O)c1cccc(C(=O)OCC(=O)Nc2ccc3c(c2)OCO3)c1	none (no result: p-CIP stab down)
Cc1ccc2c(c1)C(=O)C(=O)N2CCOc1ccccc1	MOR-DOR inv ag 37.7 | MOR-DOR inv conf inactive | HTR5A inv count inactive
O=c1c(Cc2ccc(F)cc2)c(O)ccn1Cc1ccc(F)cc1	none
O=C1CSc2cc(Cl)ccc2N1	none (no result: p-CIP stab down, MIN6 prolif)
COc1ccc(NS(=O)(=O)c2ccc3ccccc3c2)c2ncccc12	MOR-DOR inv ag 38.9 | MOR-DOR inv conf inactive | HTR5A inv count inactive
C=CCN1C(=O)/C(=C2/Sc3ccccc3N2CC)SC1=S	none
Cc1cc(NC(=O)CCC(=O)N(Cc2ccco2)C(C)(C)C(=O)NC2CCCCC2)no1	none
CCC(NC(=O)OCc1ccccc1)C(=O)Oc1ccc2ccc(=O)oc2c1 (stereo unspecified)	none
O=C(c1ccco1)N1CCN(c2ncnc3scc(-c4ccccc4)c23)CC1	none
Cc1ccccc1-c1cc(C(=O)NCc2cccc(Br)c2)nn1CC1CC(c2cccc([N+](=O)[O-])c2)=NO1 (stereo unspecified)	none (no result: p-CIP stab down)
O=c1c2c3c(sc2n2cnnc2n1Cc1ccccc1)CN(Cc1ccccc1)CC3	MOR-DOR inv ag 33.7 | MOR-DOR inv conf inactive | HTR5A inv count inactive
COC(=O)c1c(NC(=O)CSc2n[nH]c(N)n2)sc(C)c1C	none
COc1ccc(CN2CCN(C3CCC3)CC2CCO)c(C)c1C (stereo unspecified)	none
Cc1cc(NC(=O)CSCC(=O)OCC(=O)c2cccc(Br)c2)no1	MOR-DOR inv ag 27 (no result: p-CIP stab down) | MOR-DOR inv conf inactive | HTR5A inv count inactive
O=C1[C@@H]2[C@H](C(=O)N1CC(O)COCc1ccccc1)C1C=C[C@H]2C1 (stereo partly specified)	none (no result: p-CIP stab down, MIN6 prolif)
NC(N)=NS(=O)(=O)c1ccc(N=C2C(=O)Nc3ccccc32)cc1	MOR-DOR inv ag 53 | MOR-DOR inv conf 70 | HTR5A inv count inactive
COC(=O)C1NN=C(C(=O)c2ccc(Cl)cc2)C1c1ccc(OC)cc1 (stereo unspecified)	MOR-DOR inv ag 47 | MOR-DOR inv conf inactive | HTR5A inv count inactive
c1ccc2cc(C3CCCCC3)ncc2c1	none (no result: p-CIP stab down)
Cc1ccc(OCC(=O)OCC(=O)c2cccc([N+](=O)[O-])c2)cc1C	MOR-DOR inv ag 43.8 | MOR-DOR inv conf inactive | HTR5A inv count inactive
CCN(CC)C(CNC(=O)CSc1nnnn1-c1ccc(C)c(C)c1)c1ccco1 (stereo unspecified)	none (no result: p-CIP stab down)
Nc1nc(-c2ccccn2)nc(N)c1Cc1ccccc1F	none
O=C(OCC(=O)c1ccc(Cl)cc1Cl)c1ccccn1	MOR-DOR inv ag 50 (no result: p-CIP stab down) | MOR-DOR inv conf inactive | HTR5A inv count inactive
CSCCC1NC(=S)N(Cc2ccccc2)C1=O (stereo unspecified)	MOR-DOR inv ag 42 | MOR-DOR inv conf inactive | HTR5A inv count inactive
O=C(c1cccc(S(=O)(=O)N2CCc3ccccc32)c1)N1CCN(c2ccccc2)CC1	none (no result: p-CIP stab down)
CCCCN(C(=O)c1cc(OC)c(OC)c(OC)c1)C1=CC2CCC(C1)N2C (stereo unspecified)	none
CC1(C2CC2)NC(=O)N(CC(=O)Nc2ccc(C(F)(F)F)cc2)C1=O (stereo unspecified)	none (no result: p-CIP stab down)
Cc1cc(-n2nc3ccccc3n2)c(O)c([N+](=O)[O-])c1	MOR-DOR inv ag 26 | MOR-DOR inv conf inactive | HTR5A inv count inactive
Cc1nnsc1C(=O)NNc1ccc(C(C)(C)C)cc1	MOR-DOR inv ag 77.0 | MOR-DOR inv conf inactive | HTR5A inv count inactive
O=C1c2ccccc2-c2nc3ccccc3nc21	MOR-DOR inv ag 79 | MOR-DOR inv conf inactive | HTR5A inv count inactive
Cc1ccc(C(=O)COC(=O)CNC(=O)C(c2ccccc2)c2ccccc2)cc1[N+](=O)[O-]	MOR-DOR inv ag 66 | MOR-DOR inv conf 41 | HTR5A inv count inactive
COCCCN(C(=O)Cc1ccc(S(=O)(=O)N2CCOCC2)s1)c1c(N)n(Cc2ccccc2)c(=O)[nH]c1=O	none (no result: p-CIP stab down, MIN6 prolif)
CN(C(=O)c1cccc(NC(=O)Cc2ccc(NC(=O)C3CCN(C(=O)c4ccccc4)CC3)cc2)c1)C1CC1	none (no result: p-CIP stab down, MIN6 prolif)
O=C(/C=C/c1cccc(F)c1)Nc1ccc(S(=O)(=O)N2CCOCC2)cc1	none (no result: p-CIP stab down)
O/N=C/c1cn(-c2ccc(Cl)cc2)nn1	none (no result: MOR-DOR inv ag, MOR-DOR ag, HTR5A ag ctr, HTR5A inv ctr)
CCCCNC(=O)O[C@@H]1C[C@H]2CCCC(=O)N3CC[C@@H](C1)[C@@H]23	none
Cc1ccccc1Nc1nc(N)nc(CCl)n1	none
COc1ccc(C2=NN(CN3C(=O)C(=O)c4ccccc43)C(c3ccc(C)cc3)C2)cc1 (stereo unspecified)	MOR-DOR inv ag 47 | MOR-DOR inv conf inactive | HTR5A inv count inactive
O=C(COC(=O)c1c[nH]c2ccccc12)NC1CCCCC1	none (no result: p-CIP stab down)
Cc1ccc2c(c1)C(=O)C(=O)N2CC(=O)Nc1ccccc1NC(=O)c1ccccn1	MOR-DOR inv ag 47 | MOR-DOR inv conf inactive | HTR5A inv count inactive
COc1ccc(S(=O)(=O)N2CCOCC2)cc1NC(=O)Cc1ccc2c(c1)OCCO2	none (no result: p-CIP stab down)
